Test results from PubChem BioAssay (NCATS).
Several values for one entry are separate records, joined by “and”; a condition that tells them apart may be missing. Equal values may be shown once. Inconclusive results are not listed. Unmarked numbers belong to inactive results. Activity calls are given as the source filed them. The call rests on the fitted dose curve; in most records, active means well fitted inhibition curve with a large enough effect; inconclusive means small, poorly fitted or top-dose-only effect; inactive means flat fitted curve, though single readings scatter.

Tested on: astro (control astrocytes)
Test: Drug repurposing screens with cells derived from glioblastoma tumor samples (AID 1345199); further: nearly all actives have a fitted effect of over 40% in size
Conditions: viability, ATP luminescence, 48 h; series mostly up to 45.9 µM; activity, negative = cell killing: at the top concentration
Experimental: CD133+ cells were isolated from GBM patient biopsies and cultured as neurospheres. Neurospheres from four patients were used to screen the NCATS pharmaceutical collection (NPC) library of approved drugs and bioactive compounds. […] The neurospheres were incubated with drugs for 48 hours in 1536-well format, then assayed with an ATP content cell viability assay. […] These hits were cherry picked to confirm activity in the four original GBM lines screened plus three other slower growing GMB lines (unable to yield enough cells for a full primary screen). Variable activities of the confirmed primary hits in the different GBM patient lines were observed. The patient line 206 responded to the greatest number of compounds and line 923 responded to the least amount of active compounds.
On the % scale 0 is the no-effect control and ±100 the full control effect; potency means the concentration at half of the fitted maximal effect.

| SMILES | Potency | activity, negative = cell killing |
| --- | --- | --- |
| C=C1CC[C@@H]2[C@](C)(CO)[C@H](O)CC[C@@]2(C)[C@@H]1C/C=C1/C(=O)OC[C@H]1O | 25.1 µM (active) | – |
| CC(=O)Oc1c(C)cc(OCC(O)CNC(C)C)c(C)c1C (stereo not given) | – | -15.7% |
| Cc1ccccc1OCC(O)CNCCOc1ccc(C(N)=O)cc1 (stereo not given) | – | -23.8% |
| CCOc1ccc2c(c1)C(C)=CC(C)(C)N2 | – | -12.6% |
| CC(=O)N[C@@H](CC(=O)N[C@@H](CCC(=O)O)C(=O)O)C(=O)O | – | 5.93% |
| CC[C@H]1OC(=O)[C@H](C)[C@@H](O[C@H]2C[C@@](C)(OC)[C@@H](O)[C@H](C)O2)[C@H](C)[C@@H](O[C@@H]2O[C@H](C)C[C@H](N(C)C)[C@H]2O)[C@](C)(O)C[C@@H](C)/C(=N\OCOCCOC)[C@H](C)[C@@H](O)[C@]1(C)O | – | -4.1% [at 21.2 µM] |
| COc1cc(-c2ccc(-[n+]3nc(-c4ccccc4)nn3-c3ccc([N+](=O)[O-])cc3)c(OC)c2)ccc1-[n+]1nc(-c2ccccc2)nn1-c1ccc([N+](=O)[O-])cc1 | 3.55 µM (active) | – |
| O=C(O)C[C@H](O)C[C@H](O)/C=C/c1c(C2CC2)nc2ccccc2c1-c1ccc(F)cc1 | 0.398 µM (active) | – |
| COc1ccc(CCNC[C@H](O)c2ccc(O)cc2)cc1OC | – | -15.7% |
| CC(=O)OCC(=O)[C@@]12OC3(CCCC3)O[C@@H]1C[C@H]1[C@@H]3CCC4=CC(=O)C=C[C@]4(C)[C@@]3(F)[C@@H](O)C[C@@]12C | – | -9.4% |
| CCOC(=O)O[C@]1(C(=O)COC(=O)CC)CC[C@H]2[C@@H]3CCC4=CC(=O)C=C[C@]4(C)[C@H]3[C@@H](O)C[C@@]21C | – | -7.16% [at 21.2 µM] |
| CO[C@H]1C=CO[C@@]2(C)Oc3c(C)c(O)c4c(O)c(c5c(c4c3C2=O)=NC2(CCN(CC(C)C)CC2)N=5)NC(=O)/C(C)=C\C=C/[C@H](C)[C@H](O)[C@@H](C)[C@@H](O)[C@@H](C)[C@H](OC(C)=O)[C@@H]1C | – | -20.6% |
| Cc1cc(CC(C)CC(C)(C)C)n(O)c(=O)c1 (stereo not given) (tested in a mixture with another compound) | 20 µM (active) | – |
| C=C[C@]1(C)C[C@@H](OC(=O)CSC(C)(C)CNC(=O)[C@H](N)C(C)C)[C@]2(C)[C@H](C)CC[C@]3(CCC(=O)[C@H]32)[C@@H](C)[C@@H]1O | – | -25.8% |
| CCCCCCCCCCCCCC[n+]1ccc(C)cc1 | 3.16 µM (active) | – |
| Cc1cc(/C=C/c2ccc3cc(N(C)C)ccc3[n+]2C)c(C)n1-c1ccccc1 | 11.2 µM (active) | – |
| CCN(CC)Cc1cc(Nc2ccnc3cc(Cl)ccc23)ccc1O | – | -19.3% [at 21.2 µM] |
| Cc1cn([C@H]2C[C@H](O)[C@@H](CO)O2)c(=O)[nH]c1=O | – | 4.13% |
| O=C(O)c1cc(=O)c2c3nc4ccccc4oc-3cc(=O)c2[nH]1 | – | -16.4% |
| CC[N+](CC)(CC)CCC(O)(c1ccccc1)C1CCCCC1 (stereo not given) | – | -13.6% [at 21.2 µM] |

| SMILES | Potency | activity, negative = cell killing |
| --- | --- | --- |
| COc1cc2c(cc1O)CCN[C@]21CS[C@@H]2c3c(OC(C)=O)c(C)c4c(c3[C@H](COC1=O)N1[C@@H]2[C@H]2c3c(cc(C)c(OC)c3O)C[C@@H]([C@@H]1O)N2C)OCO4 | 8.91 µM (active) and 14.1 µM (active) | – |
| CC1(C)O[C@@H]2C[C@H]3[C@@H]4CCC5=CC(=O)C=C[C@]5(C)[C@H]4[C@@H](O)C[C@]3(C)[C@]2(C(=O)CO)O1 | – | -8.13% |
| OC[C@H]1O[C@@H](OCCc2ccc(O)cc2)[C@H](O)[C@@H](O)[C@@H]1O | – | 3.14% |
| O=C(O)C1CCCN1 (stereo not given) | – | -17.4% |
| COC(=O)CCC(=O)CN | – | -13.5% |
| Clc1cc(Cl)c(OCC#CI)cc1Cl | – | -26.7% |
| CCOc1ccc(N=Nc2ccc(N)cc2N)cc1 | 2.51 µM (active) | – |
| CC(=O)O[C@]1(C(C)=O)CC[C@H]2[C@@H]3CCC4=CC(=O)CC[C@]4(C)[C@@]3(F)[C@@H](O)C[C@@]21C | – | -21.2% |
| CCCCCCCCCCCC[n+]1ccc2ccccc2c1 | 5.01 µM (active) | – |
| Nc1ccn([C@H]2CS[C@@H](CO)O2)c(=O)n1 | – | -15.3% |
| C#CCOc1ccc2c(C)cc(=O)oc2c1 | – | -11.8% |
| C[C@]12O[C@H](C[C@]1(O)CO)n1c3ccccc3c3c4c(c5c6ccccc6n2c5c31)CNC4=O | 0.447 µM (active) | – |
| C=CCSSSCC=C | – | -22.8% |
| CN1Cc2c(N)cccc2C(c2ccccc2)C1 (stereo not given) | – | -22.7% |
| COc1ccc(C[C@H](N)C(=O)N[C@H]2[C@@H](O)[C@H](n3cnc4c(N(C)C)ncnc43)O[C@@H]2CO)cc1 | 3.16 µM (active) | – |
| CCCC(=O)Nc1ncnc2c1ncn2[C@@H]1O[C@@H]2COP(=O)(O)O[C@H]2[C@H]1OC(=O)CCC | – | -25.4% |
| CCC(=O)NCCC1CCc2ccc3c(c21)CCO3 (stereo not given) | – | -29.8% |
| CC[C@@H](C(=O)[C@@H](C)[C@@H](O)[C@H](C)CCc1ccc(C)c(O)c1C(=O)O)[C@H]1O[C@](CC)([C@H]2CC[C@](O)(CC)[C@H](C)O2)C[C@@H]1C | 7.08 µM (active) | – |
| IC(I)I | – | -15.2% |
| Cc1ccccc1 | – | -15.4% |
